# Assay outcomes as filed in PubChem BioAssay.
# TEAD-YAP inh: TEAD-YAP interaction inhibition; AID 1259422; inhibition, % at 9.12 µM; HEK-TIYL cells, TEAD-Gal4/YAP UAS-luciferase luminescence; 640,000 tested, 1.4% active; in the data active means inhibition above about 32%;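 further: 0% = median of test compound wells and 100% = reference inhibitor wells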
# FBW7 activator: human FBW7 E3 ligase activation, primary screen; Q969H0; AlphaScreen FBW7–phospho-cyclin E peptide binding, activator screen; normalized activity (activation), % at 26.1 µM; 650,000 tested, 0.13% active; AID 1259310; in the data active means normalized activity above about 1.9%;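 further: purified mutant Fbw7 with reduced substrate affinity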
# GPR151 activ: activates the human receptor GPR151; PathHunter beta-arrestin GPR151 cells, luminescence; activation, % at 11.2 µM; 650,000 tested, 1% active; in the data active means activation above about 4.9%;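 further: 0% = median of compound wells and 100% = cells with positive control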
# MITF inh: blocks human microphthalmia-associated transcription factor; O75030; AlphaScreen MITF homodimerization, bead proximity signal; inhibition, % at 2.6 µM; 650,000 tested, 0.91% active; AID 1259374; in the data active means inhibition above about 50%;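 further: 0% = vehicle wells with protein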
# GPR151 conf act: confirmation of human GPR151 activators. GPR151 PathHunter beta-arrestin cells, luminescence, 90 min; % of EA-reagent control over plate median. 6,700 tested, under 10 active. AID 1508609. shares compounds with GPR151 activ. activation, % at 11.2 µM;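 active means mean percent activation across replicates above the confirmation screen cutoff of 4.91%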
# GPR119 counter: counter-screen for GPR151 activators: effect on human GPR119. shares compounds with GPR151 activ. GPR119 PathHunter beta-arrestin cells, luminescence, 90 min; 0 = compound-well median, 100 = enzyme-acceptor control. 6,700 tested, 0.3% active. AID 1508611. activation, % at 11.2 µM;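 active means mean percent activation in the counterscreen above 29.09%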;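 further: counterscreen on off-target GPR119 to flag nonselective hits from the GPR151 activator screen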
# * marks the source's active call; other numbers are inactive results; . = not tested or not shown. Rows were chosen to be rich in hits. Some 3.5% of all compounds tested hit in one or more screens of this group.
SMILES,TEAD-YAP inh,FBW7 activator,GPR151 activ,MITF inh,GPR151 conf act,GPR119 counter
O=C(NCCC1=CCCCC1)c1ccc(N2CC3CC(C2)c2cccc(=O)n2C3)c(NC(=O)c2c(F)cccc2F)c1 (centres undefined),-4,0,8.0*,4,0,3
COc1cccc(NC(=O)NNC(=O)c2cc3occc3[nH]2)c1,0,0,5.0*,9,0,9
CC(C)(C)C(=O)Nc1ccc2c(c1)CCCN2S(=O)(=O)c1cccs1,-3,0,-1,13,.,.
COc1ccc(S(=O)(=O)N(CC(=O)N2CCCC2)c2ccc(C)cc2)cc1,5,0,12*,-1,0,11
O=C(N1CCN(c2ccccc2)CC1)C12CC3CC(CC(O)(C3)C1)C2,-7,0,-2,5,.,.
CC(=O)Nc1nc(SCC(=O)Nc2cc(C)on2)[nH]c(=O)c1NC(=O)c1cccs1,-1,0,0,27,.,.
CO[C@H]1COC(=O)C/C=C/[C@H](C)[C@@H](OC)COC(=O)[C@@H](C)COC(=O)C/C=C/[C@@H]1C,.,0,6.0*,-15,0,14
c1ccc(N2CCCCC2)c(Nc2nc3ccccc3n3nnnc23)c1,8,0,6.0*,-3,0,-1
CC(O)CCC(=O)N/N=C/c1cc([N+](=O)[O-])ccc1O (centres undefined),3,-2,10*,7,0,0
O=C(c1cnn2c1NC(c1cccs1)CC2C(F)(F)F)N1CCc2ccccc2C1 (centres undefined),1,0,5.5*,20,0,0
CCC(C)c1ccc(NC(=O)CN(C)CC(=O)Nc2cccc(OC)c2)cc1 (centres undefined),-1,0,6.1*,33,1,-3
CCC(=O)NC(c1nnc2n1CCN(Cc1c(OC)ccc3ccccc13)CC2)C(C)C (centres undefined),-2,0,1,-5,.,.
COc1ccc(C(C)NC(=O)COc2ccccc2Cl)cc1 (centres undefined),0,0,-1,27,.,.
CCCNc1cc(-c2cccs2)nc(N)n1,-39,0,-1,21,.,.
Cc1cnc(-c2ccc(C(N)=O)cc2)nc1NCCN1CCOCC1,6,0,5.5*,-1,-1,4
COc1ccccc1N1CCN(C(=O)c2cnc(N3CCN(c4ncccn4)CC3)c3ccccc23)CC1,24,0,5.3*,6,2,14
COc1ccc(C(=O)NCCc2sc(-c3ccccc3)nc2C)cc1,-5,0,5.2*,-7,0,1
CC(=O)c1c(C)[nH]c(C(=O)Nc2nc3c(C)cc(C)cc3s2)c1C,-7,0,5.9*,1,0,9
CCCOc1cccc(C(=O)Nc2ccc(-c3nc4ccc(C)cc4s3)cc2)c1,-9,0,0,1,.,.
CCCCOC(=O)C1=C(C)NC(=O)NC1c1cc2c(cc1Br)OCO2 (centres undefined),9,0,5.1*,-6,1,9
Oc1ccc(CCNc2nc(-c3cccs3)nc3c2ncn3C2CCCCC2)cc1,-5,0,1,9,.,.
CCOC(=O)c1c(NC(=O)C(C)Sc2nnc(CNC(=O)c3ccc(C)c(C)c3)n2C)sc2c1CCCC2 (centres undefined),0,0,0,-5,.,.
COC(=O)C(CCCCNC(=O)c1ccccc1)NC(=O)c1ccccc1 (centres undefined),3,0,0,6,.,.
O=[N+]([O-])c1cc(S(=O)(=O)N2CCOCC2)ccc1NN=C1C2CC3CC(C2)CC1C3,-3,0,5.0*,2,1,2
COc1ccc(N2CC(C(=O)Nc3cc(C)c(Br)c(C)c3)CC2=O)cc1 (centres undefined),1,0,0,-5,.,.
Cc1ccc2c(c1)c(=O)c1ccccc1n2CCCC(=O)Nc1ccc(Br)cc1C,2,0,0,-7,.,.
CCOc1cc(C)c(C)cc1S(=O)(=O)N1CCN(c2ccccc2)CC1,-8,0,0,2,.,.
